Measured values published in PubChem BioAssay (NCI).
The panel holds about 79,000 compounds, 15% with a hit somewhere; the sample as a whole holds those more often. Values without a mark were called inactive. Calls of active or inactive are those of the source. Cut-off read from the data, not from the text of the source: active = growth inhibition above about 70%; inactive = the rest.

Legend:
[1] = NCI Yeast Anticancer Drug Screen. Data for the rad50 strain (AID 155);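 note: 0% = growth of vehicle-only cultures of the same strain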; conditions: S. cerevisiae rad50 strain growth inhibition, active compounds read high
How it was run: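 Genetically altered yeast (DNA repair pathway); compound treatment; growth inhibition vs vehicle ctrl.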

[2] = NCI Yeast Anticancer Drug Screen. Data for the mec2-1 strain (AID 157); conditions: S. cerevisiae mec2-1 strain, active compounds read high
How it was run: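 Readout is yeast growth inhibition, normalised to vehicle-treated controls, in the mec2-1 strain exposed to compound.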

[3] = NCI Yeast Anticancer Drug Screen. Data for the sgs1 mgt1 strain (AID 161);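 note: 0% = growth of cultures given vehicle only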; conditions: S. cerevisiae sgs1 mgt1 strain, active compounds read high
How it was run: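 Compounds are added to genetically altered yeast, and growth is compared with cultures given vehicle alone to give percent inhibition.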

[4] = NCI Yeast Anticancer Drug Screen. Data for the cln2 rad14 strain (AID 165);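 note: 0% = growth equal to vehicle treated cultures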; conditions: S. cerevisiae cln2 rad14 strain, active compounds read high
How it was run: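 Relative to vehicle controls, growth inhibition of compound-treated cln2 rad14 yeast was recorded.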

[5] = NCI Yeast Anticancer Drug Screen. Data for the bub3 strain (AID 167); conditions: S. cerevisiae bub3 mutant strain, active compounds read high
How it was run: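 Yeast carrying a defined mutation is treated with each compound, and growth is compared with that of vehicle-exposed cells to give inhibition.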

[6] = NCI Yeast Anticancer Drug Screen. Data for the mlh1 rad18 strain (AID 175); conditions: S. cerevisiae mlh1 rad18 strain growth inhibition, active compounds read high
How it was run: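 Test agents were incubated with a yeast strain of defined genotype (DNA damage repair defect). Inhibition of growth was derived by comparison with vehicle-exposed cultures.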

[7] = at 5.0 µM (retest, dose inferred, filed as 0.5)
[8] = at 50.0 µM (retest, dose inferred, filed as 5.0)

SMILES	growth inhibition [1, 7]	growth inhibition [1, 8]	growth inhibition ([1]; at 50.0 µM)	growth inhibition [2, 7]	growth inhibition [2, 8]	growth inhibition ([2]; at 50.0 µM)	growth inhibition [3, 7]	growth inhibition [3, 8]	growth inhibition ([3]; at 50.0 µM)	growth inhibition [4, 7]	growth inhibition [4, 8]	growth inhibition ([4]; at 50.0 µM)	growth inhibition [5, 7]	growth inhibition [5, 8]	growth inhibition ([5]; at 50.0 µM)	growth inhibition [6, 7]	growth inhibition [6, 8]	growth inhibition ([6]; at 50.0 µM)
Cc1cc(NC(=S)SCc2ccc(Cl)cc2)ccc1F	5%	66%	97.5% (active)	1%	70% (active)	96% (active)	2%	95% (active)	97.8% (active)	-7%	99% (active)	88% (active)	19%	97% (active)	98.5% (active)	2%	89% (active)	96.4% (active)
N#CSCCl	0%	42%	91.7% (active)	5%	75% (active)	92% (active)	-2%	20%	93.8% (active)	1%	61%	91% (active)	-4%	93% (active)	92.3% (active)	3%	87% (active)	92% (active)
CN(C)c1ccc2c(NCCCCCCNc3ccnc4cc(N(C)C)ccc34)ccnc2c1	10%	95% (active)	84.5% (active)	7%	97% (active)	91.2% (active)	16%	98% (active)	53.4%	1%	92% (active)	29.4%	-2%	97% (active)	30.5%	14%	95% (active)	-5.8%
O=[N+]([O-])c1cccc(C=Nc2ccccc2O)c1	22%	34%	63.1%	12%	31%	41.8%	13%	35%	52.7%	-4%	7%	17.6%	23%	82% (active)	76% (active)	24%	48%	70.8% (active)
Oc1ccc(C(O)(c2ccccc2)c2ccccc2)c2ccccc12	45%	94% (active)	98.2% (active)	12%	98% (active)	97.9% (active)	59%	93% (active)	98.5% (active)	28%	67%	97.2% (active)	7%	43%	98% (active)	20%	96% (active)	97.5% (active)
C=C1C(=O)OC2C(C)C3C=CC(=O)[C@@]3(C)C(OC(=O)/C(C)=C/C)C1[C@@H]2OC(C)=O (stereo not given in full)	3%	91% (active)	80.2% (active)	16%	95% (active)	88.5% (active)	13%	92% (active)	87.8% (active)	11%	81% (active)	79.3% (active)	4%	93% (active)	89.5% (active)	16%	94% (active)	87% (active)
CCCCCCCCCCCCS	0%	-3%	26.2%	-1%	-1%	6.25%	-3%	-1%	15.9%	-2%	1%	43.3%	2%	-3%	-20.6%	3%	6%	-30.9%
Cc1cc(C)n2nc(N)c(C#N)c2c1C#N	-2%	1%	17.2%	1%	0%	7.85%	2%	8%	0.85%	-2%	2%	11.7%	-1%	-3%	47.7%	-1%	7%	62%
O=C(CCl)N(Cc1ccccc1)Cc1ccccc1	-2%	92% (active)	84% (active)	-1%	95% (active)	92.1% (active)	-8%	94% (active)	89.5% (active)	2%	84% (active)	42.5%	6%	92% (active)	85% (active)	-1%	92% (active)	78.6% (active)
Cc1ccc(COCO)c(O)c1	-1%	-8%	-6.7%	0%	2%	35.8%	2%	-4%	-10.8%	-7%	-3%	-18.1%	-3%	-4%	-0.15%	-1%	-4%	-16.4%
